What follows are compounds tested on Vero E6 infected with SARS-CoV-2 (assay: morphology score (similarity to uninfected cells); higher = more like uninfected cells). Conditions: 24 h.

Row | Compound | morphology score
1 | CCCCNNC(=O)c1ccc(Br)cc1 (0.833333 µM) | -0.294
2 | CC[C@@H](C(=O)[C@@H](C)[C@@H](O)[C@H](C)[C@@H]1O[C@@H]([C@@H](CC)C(=O)O)CC[C@@H]1C)[C@H]1O[C@]2(C=C[C@@H](O)[C@]3(CC[C@@](C)([C@H]4CC[C@](O)(CC)[C@H](C)O4)O3)O2)[C@H](C)C[C@@H]1C [Salinomycin (Procoxacin)] (10 µM) | -0.00386
3 | CCCC[C@@H](C=O)NC(=O)[C@H](CC(C)C)NC(=O)OCc1ccccc1 [calpeptin] (10 µM) | 0.815
4 | CN1CCCN(C(c2ccccc2)c2ccc(Cl)cc2)CC1 (centres undefined) [homochlorcyclizine] (10 µM) | 0.29
5 | CN[C@H](CC(C)C)C(=O)N[C@H]1C(=O)N[C@@H](CC(N)=O)C(=O)N[C@H]2C(=O)N[C@H]3C(=O)N[C@H](C(=O)N[C@H](C(=O)O)c4cc(O)cc(O)c4-c4cc3ccc4O)[C@H](O)c3ccc(c(Cl)c3)Oc3cc2cc(c3O[C@@H]2O[C@H](CO)[C@@H](O)[C@H](O)[C@H]2O[C@H]2C[C@](C)(N)[C@H](O)[C@H](C)O2)Oc2ccc(cc2Cl)[C@H]1O (10 µM) | 0.0907
6 | CCOCC(O)COc1ccc(NC(=O)CC[S+](C)C)cc1 (centres undefined) [suplatast] (10 µM) | 0.0407
7 | CC(C)(Oc1ccc(CCNC(=O)c2ccc(Cl)cc2)cc1)C(=O)O [bezafibrate] (10 µM) | 0.0236
8 | CNCC[C@@H](Oc1ccccc1C)c1ccccc1 [atomoxetine] (10 µM) | 0.0668
9 | O=C(Nc1ccc(Br)cc1)c1cc(Br)cc(Br)c1O [tribomsalan] (10 µM) | 0.043

— the supplement of paper PMC13380429
